# Assay results as given in PubChem BioAssay (EPA / NIEHS).
# Several values for one entry are separate records, joined by “and”; a condition that tells them apart may be missing. Equal entries are not always repeated. More than one record can exist for a structure, and the calls need not agree. Activity calls are given as the source filed them. Rule for the calls: active = hit-call score of the fitted dose curve at least 0.9, where 1 is the maximum; inactive = score below 0.9.
# How the values were obtained:
# [1] = read-out: Collagen I, COL1A1 (gene 1277); assay: BSK_MyoF_CollagenI: BioMAP Diversity Plus: MyoF Assay for Collagen I Biomarker Activity (AID 2284238); conditions: primary human lung fibroblasts
# Procedure, shortened: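 Lung fibroblasts (human primary) dosed, 24 h; Collagen I by ELISA; positive-direction fit vs DMSO control. Parallel SRB total-protein staining (0.1% SRB, 10% TCA fixation, 560 nm) flags overt cytotoxicity.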
# [2] = read-out: Actin alpha 1 (ACTA1), ACTA1 (gene 58); assay: BSK_MyoF_ACTA1: BioMAP Diversity Plus: MyoF Assay for Actin alpha 1 (ACTA1) Biomarker Activity (AID 2284244); conditions: primary human lung fibroblasts
# Procedure, shortened: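 Measured by ELISA: alpha-smooth muscle actin in human primary lung fibroblasts 24 h after dosing, with DMSO as baseline and upward signal change as the fitted direction.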
# [3] = read-out: Interleukin 2 (IL2), IL2 (gene 3558); assay: BSK_BT_xIL2: BioMAP Diversity Plus: BT Assay for Interleukin 2 (IL2) Biomarker Activity (AID 2284245); conditions: primary human B cells with PBMC
# Procedure, shortened: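 Secreted interleukin-2 from human B cell/PBMC co-cultures, measured 24 h post-dosing by Luminex multiplex immunoassay. Upward-direction curve fitting against DMSO baseline.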
# [4] = read-out: Basic fibroblast growth factor (bFGF), FGF2 (gene 2247); assay: BSK_MyoF_bFGF: BioMAP Diversity Plus: MyoF Assay for Basic fibroblast growth factor (bFGF) Biomarker Activity (AID 2284246); conditions: primary human lung fibroblasts
# Procedure, shortened: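 In this multiplexed cell system, lung fibroblasts (human primary) receive test chemical for 24 h before ELISA detection of bFGF; DMSO defines baseline and the analysis direction is positive.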
# [5] = read-out: Collagen IV, COL4A1 (gene 1282); assay: BSK_MyoF_CollagenIV: BioMAP Diversity Plus: MyoF Assay for Collagen IV Biomarker Activity (AID 2284247); conditions: primary human lung fibroblasts
# Procedure, shortened: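 Activity is scored as a signal increase over DMSO in an ELISA for Collagen IV, measured on human lung fibroblasts at 24 h after chemical treatment. Cytotoxicity is checked in parallel cultures by sulforhodamine B total-protein staining.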
# [6] = read-out: Plasminogen activator inhibitor-1 (PAI1), SERPINE1 (gene 5054); assay: BSK_MyoF_PAI1: BioMAP Diversity Plus: MyoF Assay for Plasminogen activator inhibitor-1 (PAI1) Biomarker Activity (AID 2284256); conditions: primary human lung fibroblasts;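 for outcome: PAI-1 protein level measured by ELISA in fibroblast cultures; PAI-1 read 24 h after compound addition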
# Procedure, shortened: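 Primary human lung fibroblasts are dosed and incubated 24 h. PAI-1 is then measured by ELISA, while parallel cultures undergo SRB staining for overt cytotoxicity. Increases over DMSO define activity.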
# [7] = read-out: Interleukin-8 (IL8), CXCL8 (gene 3576); assay: BSK_MyoF_IL8: BioMAP Diversity Plus: MyoF Assay for Interleukin-8 (IL8) Biomarker Activity (AID 2284261); conditions: primary human lung fibroblasts
# Procedure, shortened: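 IL-8 levels were measured by ELISA in human lung fibroblasts harvested 24 h after compound addition. Responses were analysed as gain of signal over the DMSO baseline.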
# Decorin, DCN (gene 1634) = assay: BSK_MyoF_Decorin: BioMAP Diversity Plus: MyoF Assay for Decorin Biomarker Activity (AID 2284265); conditions: primary human lung fibroblasts
# Procedure, shortened: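 Compound is added to lung fibroblast cultures; cells incubate 24 h; decorin is then measured by ELISA; the response is analysed upward against DMSO controls.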
# [8] = BSK_MyoF_SRB: Viability Assessment in the BioMAP Diversity Plus: MyoF Assay (AID 2284267); conditions: primary human lung fibroblasts;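 note: total protein by SRB absorbance in parallel cultures as cytotoxicity measure; cells assessed 24 h after compound addition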
# Procedure, shortened: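 Cytotoxicity in primary human lung fibroblasts is gauged by SRB total-protein staining 24 h after dosing, with DMSO as the negative control.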
# [9] = read-out: TIMP metallopeptidase inhibitor 1 (TIMP1), TIMP1 (gene 7076); assay: BSK_MyoF_TIMP1: BioMAP Diversity Plus: MyoF Assay for TIMP metallopeptidase inhibitor 1 (TIMP1) Biomarker Activity (AID 2284269); conditions: primary human lung fibroblasts
# Procedure, shortened: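 Fibroblasts from human lung are dosed with chemical, cultured 24 h, and assayed for TIMP-1 by ELISA. Increases over the DMSO baseline are scored, with SRB total-protein staining run in parallel for cytotoxicity.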
# [10] = read-out: Monokine induced gamma interferon (MIG), CXCL9 (gene 4283); assay: BSK_KF3CT_MIG: BioMAP Diversity Plus: KF3CT Assay for Monokine induced gamma interferon (MIG) Biomarker Activity (AID 2284248); conditions: primary human keratinocytes with fibroblasts
# Procedure, shortened: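 KF3CT system: keratinocyte/fibroblast co-culture, 24 h post-dose, MIG by ELISA; activity vs DMSO, positive fitting direction.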
# [11] = read-out: Collagen I, COL1A1 (gene 1277); assay: BSK_hDFCGF_CollagenI: BioMAP Diversity Plus: hDFCGF Assay for Collagen I Biomarker Activity (AID 2284250); conditions: primary human foreskin fibroblasts
# Procedure, shortened: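 Cells were primary human foreskin fibroblasts treated for 24 h. Collagen I levels were then determined by ELISA and compared against DMSO controls.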
# [12] = read-out: Interferon-inducible T-cell alpha chemoattractant (ITAC), CXCL11 (gene 6373); assay: BSK_hDFCGF_ITAC: BioMAP Diversity Plus: hDFCGF Assay for Interferon-inducible T-cell alpha chemoattractant (ITAC) Biomarker Activity (AID 2284251); conditions: primary human foreskin fibroblasts
# Procedure, shortened: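 Primary human foreskin fibroblasts (hDFCGF system) treated for 24 h; I-TAC quantified by ELISA. Gain-direction fitting versus DMSO; parallel SRB staining of total protein flagged overt cytotoxicity.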
# [13] = read-out: Plasminogen activator inhibitor-1 (PAI1), SERPINE1 (gene 5054); assay: BSK_KF3CT_PAI1: BioMAP Diversity Plus: KF3CT Assay for Plasminogen activator inhibitor-1 (PAI1) Biomarker Activity (AID 2284252); conditions: primary human keratinocytes with fibroblasts
# Procedure, shortened: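 Signal is PAI-1 detected by ELISA in a human skin-derived keratinocyte/fibroblast co-culture, 24 h after dosing; DMSO served as negative control and baseline.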
# [14] = read-out: Interleukin-8 (IL8), CXCL8 (gene 3576); assay: BSK_KF3CT_IL8: BioMAP Diversity Plus: KF3CT Assay for Interleukin-8 (IL8) Biomarker Activity (AID 2284254); conditions: primary human keratinocytes with fibroblasts
# Procedure, shortened: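 Chemicals were added to co-cultured human keratinocytes and foreskin fibroblasts, incubated 24 h, then IL-8 was quantified by ELISA. Cytotoxicity was tracked by sulforhodamine B total-protein staining in parallel cultures.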
# [15] = read-out: Intercellular Adhesion Molecule 1 (ICAM1), ICAM1 (gene 3383); assay: BSK_BE3C_ICAM1: BioMAP Diversity Plus: BE3C Assay for Intercellular Adhesion Molecule 1 (ICAM1) Biomarker Activity (AID 2284278); conditions: primary human bronchial epithelial cells;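 for outcome: cell-surface ICAM-1 protein level quantified by ELISA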
# Procedure, shortened: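 Measured by ELISA: ICAM-1 expressed by primary human bronchial epithelial cells 24 h after compound treatment, with upward-direction fitting versus DMSO vehicle.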
# [16] = read-out: Interferon-inducible T-cell alpha chemoattractant (ITAC), CXCL11 (gene 6373); assay: BSK_BE3C_ITAC: BioMAP Diversity Plus: BE3C Assay for Interferon-inducible T-cell alpha chemoattractant (ITAC) Biomarker Activity (AID 2284279); conditions: primary human bronchial epithelial cells
# Procedure, shortened: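 BE3C cells (human primary bronchial epithelium), 24 h compound exposure, I-TAC by ELISA, DMSO = negative control/baseline, positive fitting direction.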
# [17] = CCTE_Mundy_HCI_hNP1_Casp3_7: CCTE's Caspase-Glo 3/7 Assay in human neuroprogenitor cells for Apoptosis, Mundy Lab (AID 2284240)
# Procedure, shortened: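 Luminescent caspase-3/7 readout, 26.5 h post-dose, in human neural progenitor cells from WA09 embryonic stem cells. Cells grew 40–44 h at 37 °C, 5% CO2 before chemical addition. Activity analysed as signal increase over DMSO baseline.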
structure (smiles),measurement,setting,value
CCCCOC(=O)CCCCCCCC(=O)OCCCC,outcome,[1],inactive
same,outcome,[2],inactive
same,outcome,[3],inactive
same,outcome,[4],inactive
same,outcome,[5],inactive
same,outcome,[6],inactive
same,outcome,[7],inactive
same,outcome,"Decorin, DCN (gene 1634)",inactive
same,outcome,[8],inactive
same,outcome,[9],inactive
O=C1OC[C@H](Cc2cccc(O)c2)[C@H]1Cc1cccc(O)c1,outcome,[1],inactive
same,outcome,[2],inactive
same,outcome,[3],inactive
same,outcome,[4],inactive
same,outcome,[5],inactive
same,outcome,[6],inactive
same,outcome,[7],inactive
same,outcome,"Decorin, DCN (gene 1634)",inactive
same,outcome,[8],inactive
same,outcome,[9],inactive
O=C(Nc1ccc2c(O)c(N=Nc3ccc(N=Nc4ccc(S(=O)(=O)O)cc4)cc3)c(S(=O)(=O)O)cc2c1)c1ccccc1,outcome,[10],inactive
same,outcome,[11],inactive
same,AC50,[12],32.3 µM (active) and 27.1 µM (active)
same,outcome,[13],inactive
same,outcome,[14],inactive
same,outcome,[15],inactive
same,AC50,[16],30.4 µM (active) and 20 µM (active)
CC(CN=Cc1ccccc1O)N=Cc1ccccc1O (stereo not drawn),outcome,[10],inactive
same,outcome,[11],inactive
same,outcome,[12],inactive
same,outcome,[13],inactive
same,outcome,[14],inactive
same,outcome,[15],inactive
same,outcome,[16],inactive
CS(=O)(=O)c1ccc(C2=C(c3ccccc3)C(=O)OC2)cc1,outcome,[1],inactive
same,outcome,[2],inactive
same,outcome,[3],inactive
same,outcome,[4],inactive
same,outcome,[5],inactive
same,AC50,[6],0.0082 µM (active)
same,outcome,[7],inactive
same,outcome,"Decorin, DCN (gene 1634)",inactive
same,outcome,[8],inactive
same,outcome,[9],inactive
C=CC(C)(O)CCC=C(C)C (stereo not drawn),outcome,[10],inactive
same,outcome,[11],inactive
same,outcome,[12],inactive
same,outcome,[13],inactive
same,outcome,[14],inactive
same,outcome,[15],inactive
same,outcome,[16],inactive
CC(=O)C1(C)CC2=C(CCCC2(C)C)CC1C (stereo not drawn),AC50,[1],24.7 µM (active)
same,AC50,[2],13.1 µM (active)
same,outcome,[3],inactive
same,AC50,[4],29.3 µM (active)
same,AC50,[5],11.9 µM (active)
same,AC50,[6],11.2 µM (active)
same,outcome,[7],inactive
same,outcome,"Decorin, DCN (gene 1634)",inactive
same,AC50,[8],14.6 µM (active)
same,AC50,[9],20 µM (active)
CCC(C)c1cc([N+](=O)[O-])cc([N+](=O)[O-])c1OC(=O)OC(C)C (stereo not drawn),AC50,[1],2.66 µM (active)
same,AC50,[2],8.46 µM (active)
same,AC50,[3],20 µM (active)
same,AC50,[4],27.7 µM (active)
same,AC50,[5],20 µM (active)
same,AC50,[6],11.7 µM (active)
same,AC50,[7],35.8 µM (active)
same,AC50,"Decorin, DCN (gene 1634)",24.4 µM (active)
same,AC50,[8],13.4 µM (active)
same,AC50,[9],13.6 µM (active)
CCCCCC(C=O)=Cc1ccccc1,outcome,[1],inactive
same,AC50,[2],29.5 µM (active)
same,outcome,[3],inactive
same,outcome,[4],inactive
same,outcome,[5],inactive
same,outcome,[6],inactive
same,outcome,[7],inactive
same,outcome,"Decorin, DCN (gene 1634)",inactive
same,outcome,[8],inactive
same,outcome,[9],inactive
CCOC(=O)C(C#N)=C(c1ccccc1)c1ccccc1,outcome,[10],inactive
same,outcome,[11],inactive
same,AC50,[12],26.1 µM (active)
same,outcome,[12],inactive
same,outcome,[13],inactive
same,outcome,[14],inactive
same,outcome,[15],inactive
same,outcome,[16],inactive
CCCCCCC(CO)CCCC (stereo not drawn),AC50,[10],35.5 µM (active)
same,AC50,[11],36.4 µM (active) and 30.8 µM (active)
same,AC50,[12],33.1 µM (active) and 34.8 µM (active)
same,AC50,[13],32.7 µM (active) and 31 µM (active)
same,AC50,[14],28.9 µM (active) and 32.5 µM (active)
same,AC50,[15],20 µM (active)
same,outcome,[15],inactive
same,outcome,[16],inactive
C=C(C)C(=O)OCCOCCOCCOCCOC(=O)C(=C)C,outcome,[1],inactive
same,outcome,[2],inactive
same,outcome,[3],inactive
same,outcome,[4],inactive
same,outcome,[5],inactive
same,outcome,[6],inactive
same,outcome,[7],inactive
same,outcome,"Decorin, DCN (gene 1634)",inactive
same,outcome,[8],inactive
same,outcome,[9],inactive
CN(C)CCOC(C)(c1ccccc1)c1ccccn1 (stereo not drawn),outcome,[17],inactive
